# Sampled rows, rich in hits. Any-hit rate of the full collection: about 19%.
# TDP1 cell noCPT: qHTS for Inhibitors of human tyrosyl-DNA phosphodiesterase 1 (TDP1): qHTS in cells in absence of CPT. AID 686978, 2013. hit rate 15% among 420,000. Potency, µM (series often up to 46.2 µM), inactives show at the top dose activity change, negative = growth inhibition, hits mostly inhibitors. DT40 Tdp1-/- hTDP1 cells, no CPT, ATP luminescence, 48 h; note: potency is the fitted concentration of half-maximal effect; nearly all actives have a fitted effect of over 55% in size
#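 A cellular qHTS used chicken DT40 cells lacking endogenous Tdp1 but carrying stably transfected human TDP1. Compounds were applied without camptothecin, and cell growth kinetics were judged by ATP-dependent luminescence after ≥48 hr.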
# HT1080NT lethal: qHTS for induction of synthetic lethality in tumor cells producing 2HG: qHTS for the HT-1080-NT fibrosarcoma cell line; Potency, µM (titrated, usually from 46.1 µM), for the others: at the highest dose activity, negative = less viability, usual class: cytotoxic; HT-1080-NT fibrosarcoma viability, CellTiter-Glo ATP luminescence, 48 h; hit rate 1.6% among 360,000;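 note: NT is the 2HG producing partner of a matched IDH1 knockdown line; potency is the fitted concentration of half-maximal effect; 0% = DMSO-treated cells and -100% = media-only wells without cells; nearly all actives have a fitted effect of over 55% in size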
#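 Luminescent CellTiter-Glo readout after 48 hours of compound exposure at 37 degrees C defined viability of HT-1080-NT cells. Activity was normalized to DMSO wells and cell-free media wells; concentration-response curves were fitted and assigned curve classes.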
# IL1B secr inh: qHTS for Inhibitors of Inflammasome Signaling: IL-1-beta AlphaLISA Primary Screen. THP-1 LPS/ATP IL-1B secretion, AlphaLISA, 16 h; stronger effect = lower value. activity change, % at 57.5 µM. hit rate 4.7% among 360,000. AID 743279, 2014; in the data active = activity change below about -50%; inconclusive = mostly about -30% to -49%
#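 Secreted IL-1B measured by AlphaLISA bead assay after 16 h compound exposure of THP-1 cells; compounds (final up to 57.5 uM) added 1 h before LPS (250 ng/mL) and ATP (1.25 mM) stimulation; lower signal means less secretion.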
# ELG1 DNA repair: qHTS screen for small molecules that inhibit ELG1-dependent DNA repair in human embryonic kidney (HEK293T) cells expressing luciferase-tagged ELG1; HEK293T ELG1-luciferase reporter, luminescence, 16 h; DNA damage induced by 5-fluorouridine; Potency, µM (doses to about 46.1 µM), for inactives: at the top dose activity change, negative = inhibition, hits mostly inhibitors; hit rate 2.3% among 330,000; note: potency is the fitted concentration of half-maximal effect; nearly all actives have a fitted effect of over 55% in size
#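 Overnight (16 hr) co-exposure of 2,000 cells/well to 5-fluorouridine and compound at 37 °C preceded detection. Luciferase was quantified via ONE-Glo luminescence; loss of signal denotes inhibition.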
# TDP1 cell CPT: qHTS for Inhibitors of human tyrosyl-DNA phosphodiesterase 1 (TDP1): qHTS in cells in presence of CPT. chicken DT40 Tdp1-/-;hTDP1 cells + 20 nM CPT, ATP luminescence, 48 h. Potency, µM (series often up to 46.2 µM), without a hit: at the top dose activity change, negative = growth inhibition, actives largely listed as inhibitors. hit rate 12% among 420,000; note: potency is the fitted concentration of half-maximal effect; nearly all actives have a fitted effect of over 55% in size
#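 Chicken DT40 Tdp1-/- cells stably complemented with human TDP1 were seeded at 400 cells/well in medium containing 20 nM camptothecin, exposed to pin-transferred compounds, and grown at 37 °C for at least 48 hr. Viability was read as ATP luminescence.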
# HT1080 IDH1KD tx: qHTS for induction of synthetic lethality in tumor cells producing 2HG: qHTS for the HT-1080-IDH1KD cell line. Potency, µM (highest dose often 46.1 µM), for inactives: top-dose activity, negative = toxicity, most hits filed as cytotoxic. HT-1080 IDH1 knockdown viability, ATP luminescence, 48 h. hit rate 2% among 360,000. AID 686971, 2013;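 note: potency is the fitted concentration of half-maximal effect; 0% = DMSO wells and -100% = cell-free medium wells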
#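 Viability of IDH1-knockdown HT-1080 fibrosarcoma cells was assessed by CellTiter-Glo after 48 h at 37 °C with titrated compound; concentration-effect curves were classified by fit quality and response size.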
# * = called active by the depositor; u = inconclusive; x = no result given. Unless noted, calls come from the whole dose curve; as a rule, active = well fitted curve in the direction sought with a large enough effect; inconclusive = small, poorly fitted or top-dose-only effect, or another doubt; inactive = no such curve, though single readings can be large; an effect the other way counts as inactive or inconclusive. Unless noted, % is set by controls: 0 for no effect and ±100 for the full control effect.
SMILES,TDP1 cell noCPT,HT1080NT lethal,IL1B secr inh,ELG1 DNA repair,TDP1 cell CPT,HT1080 IDH1KD tx
Cc1ccc(-c2nnc(N3CCN(C(=O)CN4CCOCC4)CC3)c3ccccc23)cc1,16.4µM*,6.3%,-21.7,-19.4%,-27.4%,2.4%
COc1cccc(-c2nc3ccccc3s2)c1O,-3.5%,-26.7%,27.3,u,2.5%,-19.9%
O=C(Nc1cc2ccc(O)cc2oc1=O)c1ccc(F)cc1,u,x,x,x,-12.4%,x
Cc1cnc(C(=O)N2CCCC(N3CCN(c4ccccc4C)CC3)C2)cn1 (stereo not given),u,12.0%,12.7,3.1%,18.4µM*,17.4%
CCOC(=O)c1c(C)[nH]c(C(=O)CN(C)CC(=O)Nc2ccccc2Cl)c1C,20.6µM*,-6.7%,13.9,u,u,-8.5%
CCCCCCc1cc2cc(-c3nnc(-c4cccc(Cl)c4)o3)c(=O)oc2cc1O,1.3%,x,x,x,11.2%,x
COc1ccc(-c2cc(C(=O)NCC(c3ccccc3)N(C)C)c3ccccc3n2)cc1OC (stereo not given),u,u,u,-19.3%,u,u
COc1ccc(CCC(=O)NCc2ccc3c(c2)CCN3C(=O)c2ccc(Cl)cc2)cc1,u,x,x,x,-6.6%,x
CCOC(=O)C1CCCN(S(=O)(=O)c2ccc(S(=O)(=O)N3CCCC3)cc2)C1 (stereo not given),3.66µM*,0.3%,0.0,0.2%,4.61µM*,-1.4%
CCCCCNC(=O)C(c1ccc(OC)cc1)n1c(=O)c(-c2cc3ccccc3[nH]2)nc2ccccc21 (stereo not given),u,-26.2%,20.9,x,u,-23.0%
CCOc1ccc(NC(=O)Cn2nc3c(cc2=O)CC(C)CC3)cc1 (stereo not given),-9.2%,x,x,x,7.2%,x
Cc1cccc2sc(NNC(=O)c3cc(-c4cccs4)nc4ccccc34)nc12,4.11µM*,u,137.0,u,4.11µM*,20.6µM*
COc1ccc(OC)c(NC2=C(c3ccccc3)C(=O)c3ccccc32)c1,1.03µM*,x,x,x,1.46µM*,x
Cc1cc(NC(=O)CCCN2C(=O)c3cccnc3C2=O)no1,25.9µM*,0.4%,57.6,1.5%,20.6µM*,u
COc1cc(C(C)=O)ccc1OCC(=O)NCC(c1ccc(F)cc1)N1CCOCC1 (stereo not given),-14.4%,2.8%,18.7,3.9%,-18.7%,8.2%
O=C(CN1C(=O)NC2(CCCCCC2)C1=O)NCc1ccccc1,-20.2%,5.1%,9.2,27.1%,-36.5%,9.1%
O=c1[nH]n(Cc2ccccc2)c2ccccc12,-10.3%,18.3%,12.3,1.8%,33.4%,10.5%
O=C1N=C(N2CCCCC2)S/C1=C\c1ccncc1,-29.1%,-27.4%,-52.0*,u,6.2%,-24.7%
O=C(NCCc1csc(-c2ccccc2)n1)c1c(F)cccc1F,u,2.8%,-24.5,u,u,-4.3%
CC(C)Nc1nc(Nc2ccc(C(N)=O)cc2)c2sccc2n1,u,23.2%,22.0,x,25.9µM*,0.0%
CCOC(=S)SCC(=O)N1CCc2cc(OC)c(OC)cc2C1C1C(=O)CC(C)(C)CC1=O (stereo not given),6.3%,-7.5%,0.0,1.9%,17.3%,-6.8%
CCOC(=O)Cc1ccc(Nc2nc(NCCOC)nc3ccsc23)cc1,14.6µM*,-1.4%,-27.8,x,13µM*,-17.2%
O=C(Nc1ccccc1C(=O)NC(Cc1ccccc1)C(=O)O)c1ccccc1 (stereo not given),-3.4%,15.1%,-11.3,9.3%,-7.1%,7.4%
COc1ccccc1NC(=O)Cn1c(=O)n(CC2CCC(C(=O)NCCc3ccccc3)CC2)c(=O)c2ccccc21 (stereo not given),u,x,x,x,18.4µM*,x
COc1ccc(-n2ccc(=O)c3c2CCCC3=O)cc1,-24.2%,6.5%,18.2,u,-2.2%,8.9%
SMILES,TDP1 cell noCPT,HT1080NT lethal,IL1B secr inh,ELG1 DNA repair,TDP1 cell CPT,HT1080 IDH1KD tx
O=C1CC(NN2CCCCC2)C(=O)N1c1ccccc1 (stereo not given),2.4%,13.3%,2.3,16.1%,6.8%,10.6%
COc1cc(CCC(=O)NCc2ccc(F)cc2)cc(OC)c1OC,4.5%,5.3%,12.9,1.5%,-0.7%,11.2%
CCCNC(=O)c1cc2cc([N+](=O)[O-])ccc2s1,-17.4%,-14.0%,-1.0,u,-26.1%,-2.2%
O=C(/C=C/c1ccc(F)cc1)N1CCCN(C(=O)/C=C/c2ccc(F)cc2)CC1,u,5.6%,-24.8,-12.3%,16.4µM*,0.9%
O=C(NCc1ccc(F)cc1)c1c(O)nc2ccccn2c1=O,20.6µM*,x,x,x,u,x
O=c1[nH]c(CN2CCN(c3ccccc3O)CC2)nc2scc(-c3ccccc3Cl)c12,u,-27.9%,-52.1*,20.6µM*,u,u
C=CCn1c(SCc2ccc(Br)cc2F)nc2cc(C(=O)O)ccc2c1=O,-16.1%,-1.9%,9.5,1.7%,-1.2%,-18.6%
Cc1ccc(C(=O)CCC(=O)Nc2ccc(Cl)c(S(=O)(=O)Nc3cccc(Cl)c3)c2)cc1,3.3%,-15.5%,7.5,-11.3%,-2.0%,-11.4%
CC[C@@]1(c2ccccc2)C(=O)N(C(=O)OC)N1C(=O)OC,u,16.4%,u,-25.8%,8.2µM*,6.4%
O=C(NCc1ccc(F)cc1)c1cc(C2CCCN(S(=O)(=O)c3ccccc3)C2)on1 (stereo not given),16.4µM*,-2.6%,-6.7,x,u,0.0%
C[C@H]1C[C@@H]2[C@H]([C@@H](O)C[C@@]3(C)[C@H]2CC[C@]3(O)C(=O)CO)[C@@]2(C)C=CC(=O)C=C12,-16.2%,u,x,22.6%,-22.1%,u
NCCCC[C@H]1CN=C(N)N1CCc1cccc2ccccc12,-25.2%,-3.4%,-14.3,x,0.6%,-0.3%
CN(C)c1ccc(Cc2cc3c(O)ccc(O)c3cc(Cc3ccc(N(C)C)cc3)c2=O)cc1,4.11µM*,-1.1%,-112.6*,x,3.66µM*,u
COc1cc2c(cc1OC)C(CC(=O)O)N(C(=O)Nc1cc(OC)c(OC)c(OC)c1)CC2 (stereo not given),u,x,x,x,3.66µM*,x
CC(=O)c1cccc(-c2ccnc3c2CC(C(=O)Nc2ccc(C(C)C)cc2)O3)c1 (stereo not given),10.3µM*,u,26.4,x,23.1µM*,u
